{"source": "PubChem BioAssay (NCI)", "note": "Compounds without any hit were thinned out: in the full panel of roughly 83,000, 20% have a hit.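 Percent growth is the endpoint: 0 to 100 indicates growth inhibition (40 means 60% inhibition), 0 means no net growth, and negative values indicate cell death.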 Values without a mark were called inactive. Active and inactive are the calls of the source. Rule for the calls: active = growth percent below 10; inactive = the rest."}
{"system": "HOP-62 NSCLC", "assay": "NCI-60 one-dose screen, 48 h (100 = growth as untreated, 0 = no growth, -100 = all killed)", "conditions": "10 µM unless noted"}
{"compound": "O=C1NC(=S)N[C@H]1CC(=O)n1cnc2ccccc21", "growth": "93%"}
{"compound": "O=S(=O)(Nc1ccc(I)cc1F)c1ccc(-c2cnc(C3CC3)o2)cc1", "growth": "52.4%"}
{"compound": "CC[C@@H](C(=O)[C@@H](C)[C@@H](O)[C@H](C)[C@@H]1O[C@@H]([C@@H](CC)C(=O)O)CC[C@@H]1C)[C@H]1OC2(C=C[C@@H](O)[C@]3(CC[C@@](C)([C@H]4CC[C@](O)(CC)[C@H](C)O4)O3)O2)[C@H](C)C[C@@H]1C", "note": "(some centres undefined)", "growth": "39.3%"}
{"compound": "CCOC(=O)c1csc(NC(=O)COc2cccc(/C=C3\\CSc4ccccc4C3=O)c2)n1", "growth": "80.1%"}
{"compound": "CN1CCN(c2ccc3nc(-c4ccc(OCCCCN5CCN(CCCCN6C(=O)c7cccc8cccc(c78)C6=O)CC5)cc4)[nH]c3c2)CC1", "growth": "64.1%"}
{"compound": "Cc1ncc(C(=O)Nc2ccc(CN3CCN(C)CC3)c(C(F)(F)F)c2)cc1C#Cc1cnc2cccnn12", "growth": "4.59% (active)"}
{"compound": "Cc1nc2c3c(-c4ccccc4)c(-c4ccccc4)oc3ncn2n1", "growth": "90.7%"}
{"compound": "O=C(N/N=C/c1ccccc1O)c1ccccc1Nc1ccnc(C(F)(F)F)c1", "growth": "-5.32% (active)"}
{"compound": "COC(=O)[C@]12CCC(C)(C)C[C@H]1[C@H]1C(=O)C[C@@H]3[C@@]4(C)c5c([nH]c6ccccc6c5=O)C(C)(C)[C@@H]4CC[C@@]3(C)[C@]1(C)CC2", "growth": "85.5%"}
{"compound": "COc1ccc(-c2n[nH]nc2-c2csc3ccccc23)cc1OC", "growth": "25.2%"}
{"compound": "O=C1c2ccccc2C(=O)c2c(N=Nc3[nH]c(=S)[nH]c3O)cccc21", "growth": "25%"}
{"compound": "Cn1c(NCCc2ccc(O)c(O)c2)nc2c1c(=O)n(Cc1ccc(Br)cc1)c(=O)n2C", "growth": "108%"}
{"compound": "Cc1ccc(/C=C2\\SC(=S)N(CC(=O)NCCCN3CCOCC3)C2=O)cc1", "growth": "103%"}
{"compound": "Cc1ccc(C2Oc3ccccc3C3CC(c4cccs4)=NN32)cc1", "note": "(centres undefined)", "growth": "105%"}
{"compound": "C=CC(=O)Nc1cccc(-c2nc(SC)nc(NCCc3ccc(OC)c(OC)c3)c2C#N)c1", "growth": "75.1%"}
{"compound": "Cc1nc(/N=C(\\N)NC(=O)Nc2cccc([N+](=O)[O-])c2)sc1C", "growth": "83.3%"}
{"compound": "COc1ccc(-n2nc(C)c3c(Nc4ccc(NC(=O)Nc5ccc(Cl)c(C(F)(F)F)c5)cc4)ncnc32)cc1", "growth": "-15.3% (active)"}
{"compound": "O=C(/C=C/c1cccc([N+](=O)[O-])c1)c1ccc(O)c(CN2CCN(c3cc4c(cc3F)c(=O)c(C(=O)O)cn4C3CC3)CC2)c1", "growth": "43.7%"}
{"compound": "CCC([N+](=O)[O-])S(=O)(=O)c1ccc(C)cc1", "note": "(centres undefined)", "growth": "84.7%"}
{"compound": "Cc1cn2c(/C=C3/C(=O)Nc4c3ccc3ccccc43)c(C(F)(F)F)nc2s1", "growth": "27.2%"}
{"compound": "O=C1c2cc3c(cc2-c2c1c1ccc(F)cc1c(=O)n2C[C@H](O)[C@@H](O)[C@H](O)CO)OCO3", "growth": "-7.29% (active)"}
{"compound": "O=C(Nc1cccc2[nH]c(C(F)(F)F)nc12)c1ccc(-n2cnnn2)cc1", "growth": "97.6%"}
{"compound": "Fc1ccc(CNc2cccc3[nH]c(C(F)(F)F)nc23)cc1", "growth": "80.3%"}
{"compound": "O=C1c2cc3c(cc2-c2c1c1ccc(F)cc1c(=O)n2CCCNCCO)OCO3", "growth": "-48.9% (active)"}
{"compound": "N#CN1CC[C@H](C(=O)Nc2cc3cc(C(N)=O)ccc3cn2)C1", "growth": "-27.1% (active)"}
{"system": "NCI-H460 lung", "assay": "NCI-60 one-dose screen, 48 h (100 = growth as untreated, 0 = no growth, -100 = all killed)", "conditions": "10 µM unless noted"}
{"compound": "COc1cccc(/C=C2\\Oc3cc(OCCN4CCCC4)ccc3C2=O)c1", "growth": "93.8%"}
{"compound": "COc1ccc(-c2nc3ccc(-c4nc5ccc(N6CCN(c7ccncc7)CC6)cc5[nH]4)cc3[nH]2)cc1OC", "growth": "83.5%"}
{"compound": "Cc1ccc(C2=NN3C(C2)c2cc(Br)ccc2OC32CCN(Cc3ccccc3)CC2)o1", "note": "(centres undefined)", "growth": "98%"}
{"compound": "COc1cc2c(cc1-c1c(C)noc1C)ncc1nc(-c3ccccn3)n([C@H](C)COC(F)F)c12", "growth": "57.7%"}
{"compound": "Cc1oc(-c2ccc(Cl)cc2Cl)cc1C(=O)Nc1nccs1", "growth": "60.7%"}
{"compound": "COc1ccc2c(c1)c(-c1nonc1-c1cn(C)c3ccccc13)cn2C", "growth": "16.3%"}
{"compound": "COC(=O)c1ccc(NC(=O)c2ccc(-c3cccc([N+](=O)[O-])c3)o2)cc1", "growth": "101%"}
{"compound": "COc1cccc(C2=NN3C(C2)c2cc(Br)cc(OC)c2OC32CCN(Cc3ccccc3)CC2)c1", "note": "(centres undefined)", "growth": "101%"}
{"compound": "O=C1c2cc3c(cc2-c2c1c1cc(F)c(F)cc1c(=O)n2CCCn1ccnc1)OCO3", "growth": "-26% (active)"}
{"compound": "Cc1ccc2c(C(C[N+](=O)[O-])c3ccccc3F)c(-c3ccccc3)[nH]c2c1", "note": "(centres undefined)", "growth": "20.9%"}
{"compound": "Cc1ccccc1COc1ccc(-c2onc(C)c2-c2ccc(Cl)cc2)cc1", "growth": "54.7%"}
{"compound": "COC[C@H](C)n1c(C2CCOCC2)nc2cnc3cc(-c4c(C)noc4C)c(OC)cc3c21", "growth": "65.2%"}
{"compound": "C#CCOc1ccc2ncnc(NCc3cccc(NC(=O)CCl)c3)c2c1", "growth": "28.2% [8.25 µM]"}
{"compound": "COc1cc(-c2nn(C)nc2-c2cc3ccccc3s2)cc(OC)c1OC", "growth": "13%"}
{"compound": "O=C1NC(=S)N[C@H]1CC(=O)n1cnc2ccccc21", "growth": "104%"}
{"compound": "O=S(=O)(Nc1ccc(I)cc1F)c1ccc(-c2cnc(C3CC3)o2)cc1", "growth": "38.4%"}
{"compound": "CC[C@@H](C(=O)[C@@H](C)[C@@H](O)[C@H](C)[C@@H]1O[C@@H]([C@@H](CC)C(=O)O)CC[C@@H]1C)[C@H]1OC2(C=C[C@@H](O)[C@]3(CC[C@@](C)([C@H]4CC[C@](O)(CC)[C@H](C)O4)O3)O2)[C@H](C)C[C@@H]1C", "note": "(some centres undefined)", "growth": "10%"}
{"compound": "CCOC(=O)c1csc(NC(=O)COc2cccc(/C=C3\\CSc4ccccc4C3=O)c2)n1", "growth": "98.4%"}
{"compound": "CN1CCN(c2ccc3nc(-c4ccc(OCCCCN5CCN(CCCCN6C(=O)c7cccc8cccc(c78)C6=O)CC5)cc4)[nH]c3c2)CC1", "growth": "71.9%"}
{"compound": "Cc1ncc(C(=O)Nc2ccc(CN3CCN(C)CC3)c(C(F)(F)F)c2)cc1C#Cc1cnc2cccnn12", "growth": "-53.1% (active)"}
{"compound": "Cc1nc2c3c(-c4ccccc4)c(-c4ccccc4)oc3ncn2n1", "growth": "98%"}
{"compound": "O=C(N/N=C/c1ccccc1O)c1ccccc1Nc1ccnc(C(F)(F)F)c1", "growth": "-13.2% (active)"}
{"compound": "COC(=O)[C@]12CCC(C)(C)C[C@H]1[C@H]1C(=O)C[C@@H]3[C@@]4(C)c5c([nH]c6ccccc6c5=O)C(C)(C)[C@@H]4CC[C@@]3(C)[C@]1(C)CC2", "growth": "66.8%"}
{"compound": "COc1ccc(-c2n[nH]nc2-c2csc3ccccc23)cc1OC", "growth": "15.7%"}
{"compound": "O=C1c2ccccc2C(=O)c2c(N=Nc3[nH]c(=S)[nH]c3O)cccc21", "growth": "7.32% (active)"}
{"compound": "Cn1c(NCCc2ccc(O)c(O)c2)nc2c1c(=O)n(Cc1ccc(Br)cc1)c(=O)n2C", "growth": "94.3%"}
{"compound": "Cc1ccc(/C=C2\\SC(=S)N(CC(=O)NCCCN3CCOCC3)C2=O)cc1", "growth": "103%"}
{"compound": "Cc1ccc(C2Oc3ccccc3C3CC(c4cccs4)=NN32)cc1", "note": "(centres undefined)", "growth": "101%"}
{"compound": "C=CC(=O)Nc1cccc(-c2nc(SC)nc(NCCc3ccc(OC)c(OC)c3)c2C#N)c1", "growth": "74.6%"}
{"compound": "Cc1nc(/N=C(\\N)NC(=O)Nc2cccc([N+](=O)[O-])c2)sc1C", "growth": "90.5%"}
{"compound": "COc1ccc(-n2nc(C)c3c(Nc4ccc(NC(=O)Nc5ccc(Cl)c(C(F)(F)F)c5)cc4)ncnc32)cc1", "growth": "0.651% (active)"}
{"compound": "O=C(/C=C/c1cccc([N+](=O)[O-])c1)c1ccc(O)c(CN2CCN(c3cc4c(cc3F)c(=O)c(C(=O)O)cn4C3CC3)CC2)c1", "growth": "37.1%"}
{"compound": "CCC([N+](=O)[O-])S(=O)(=O)c1ccc(C)cc1", "note": "(centres undefined)", "growth": "104%"}
{"compound": "Cc1cn2c(/C=C3/C(=O)Nc4c3ccc3ccccc43)c(C(F)(F)F)nc2s1", "growth": "9.31% (active)"}
{"compound": "O=C1c2cc3c(cc2-c2c1c1ccc(F)cc1c(=O)n2C[C@H](O)[C@@H](O)[C@H](O)CO)OCO3", "growth": "3.2% (active)"}
{"compound": "O=C(Nc1cccc2[nH]c(C(F)(F)F)nc12)c1ccc(-n2cnnn2)cc1", "growth": "81.9%"}
{"compound": "Fc1ccc(CNc2cccc3[nH]c(C(F)(F)F)nc23)cc1", "growth": "83%"}
{"compound": "O=C1c2cc3c(cc2-c2c1c1ccc(F)cc1c(=O)n2CCCNCCO)OCO3", "growth": "-36.8% (active)"}
{"compound": "N#CN1CC[C@H](C(=O)Nc2cc3cc(C(N)=O)ccc3cn2)C1", "growth": "6.93% (active)"}
